HepG2 viability: HepG2 cytotoxicity, counter-screen for TGF-b inhibitors | 410,000 compounds, 0.76% hits | HepG2 CAGA-GFP viability, ATP luminescence, 18 h | AID 588856 | Potency, µM (series often up to 46.1 µM), without a hit: top-dose activity change, negative = cytotoxicity, usual class: cytotoxic
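CellTiter-Glo luminescence gave cytotoxicity after 18 hours at 37 degrees C. The cells were HepG2 CAGA-GFP in 1% FBS DMEM, stimulated with 500 pg/mL TGF-beta after compound addition. %Activity was normalised to no-cell wells (complete cell-killing) and DMSO (no toxicity), and curves were fitted and classified.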
TGFb SMAD3 inh: blocks TGF-b signaling; HepG2 CAGA-GFP TGF-b/SMAD3 reporter, GFP fluorescence, 18 h; TGF-beta stimulated, 500 pg/mL final; 410,000 compounds, 1.2% hits; Potency, µM (titrated, usually from 46.1 µM), inactives show at the top dose activity, negative = inhibition, most hits filed as inhibitors; AID 588855; note: % is set by controls: 0 for no effect and ±100 for the full control effect; nearly all actives have a fitted effect of over 65% in size
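GFP signal (ex488/em500-530) from TGF-beta-stimulated HEPG2 CAGA-GFP cells, 500 pg/mL final, 18 h at 37 degrees C in DMEM plus 1% FBS, normalized to unstimulated and DMSO-stimulated controls.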
KB-V1 cytotox: KB-V1 MDR subline cytotoxicity; Potency, µM (highest dose often 46.1 µM), hits mostly cytotoxic; KB-V1 MDR cells viability, CellTiter-Glo, 72 h; 400,000 compounds, 3.4% hits; AID 1347076; note: % is set by controls: 0 for no effect and ±100 for the full control effect; nearly all actives have a fitted effect of over 60% in size
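KB-V1 cells (P-gp-expressing MDR subline of KB-3-1) in phenol-red-free DMEM with 10% FBS were exposed to library compounds over a concentration series for 72 h at 37 degrees C. Viability read by CellTiter-Glo luminescence; concentration-effect curves fitted after normalization.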
KB-3-1 cytotox: KB-3-1 parental cell cytotoxicity; KB-3-1 viability, CellTiter-Glo ATP luminescence, 72 h; Potency, µM (doses to about 46.1 µM), usual class: cytotoxic; 400,000 compounds, 1.4% hits; AID 1347075; note: % is set by controls: 0 for no effect and ±100 for the full control effect; nearly all actives have a fitted effect of over 60% in size
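Screening of KB-3-1 cells (DMEM, 10% FBS, phenol-red free) ran from lowest to highest compound concentration; after 72 h at 37 °C viability was read luminescently and curves fitted.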
HT1080-NT tox: kills 2HG-producing HT-1080-NT fibrosarcoma cells. Potency, µM (highest dose often 46.1 µM), for the others: at the top dose activity, negative = less viability, most hits filed as cytotoxic. 360,000 compounds, 1.6% hits. HT-1080-NT fibrosarcoma viability, CellTiter-Glo ATP luminescence, 48 h;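 note: NT is the 2HG producing partner of a matched IDH1 knockdown line; 0% = DMSO-treated cells and -100% = media-only wells without cells; nearly all actives have a fitted effect of over 55% in size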
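A 48-hour cytotoxicity screen used HT-1080-NT cells plated 2 hours before compound delivery. ATP-based CellTiter-Glo luminescence measured viability, normalized to DMSO and no-cell controls.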
HT1080 IDH1KD tx: toxicity to HT-1080 IDH1 knockdown cells (counter line); HT-1080 IDH1 knockdown viability, ATP luminescence, 48 h; Potency, µM (doses to about 46.1 µM), inactives show at the top dose activity, negative = toxicity, actives largely listed as cytotoxic; 360,000 compounds, 2% hits; AID 686971;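 note: 0% = DMSO wells and -100% = cell-free medium wells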
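% activity derives from luminescence (CellTiter-Glo), normalised to DMSO and no-cell wells. HT-1080-IDH1KD cells, 750/well, had 48 h compound exposure at 37 °C.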
* marks the source's active call; other numbers are inactive results; i = inactive; ? = inconclusive; . = no result shown. In the library only some 6.6% were active in any assay of this set; here they are far more common. Calls come from the whole dose curve; as a rule, active = well fitted curve in the direction sought with a large enough effect; inconclusive = small, poorly fitted or top-dose-only effect, or another doubt; inactive = no such curve, though single readings can be large; an effect the other way counts as inactive or inconclusive. Potency is the fitted concentration of half-maximal effect.

SMILES	HepG2 viability	TGFb SMAD3 inh	KB-V1 cytotox	KB-3-1 cytotox	HT1080-NT tox	HT1080 IDH1KD tx
Cc1cc(C)c(NC(=O)Cn2c(=O)n(Cc3ccc(C(=O)NCc4ccco4)cc3)c(=O)c3sccc32)c(C)c1	-84%	10µM*	.	.	.	.
CC1Cc2cc(S(=O)(=O)NCc3ccc(N(C)C)cc3)ccc2N1C(=O)C1CCC1 (centres undefined)	-30%	?	i	?	.	.
COc1cc(NCCCCCCCN)c2ncccc2c1	-60%	?	i	i	-9%	0%
CCOc1ccc(N(Cc2cc3ccc(C)cc3[nH]c2=O)S(=O)(=O)c2ccccc2)cc1	4%	?	i	16µM*	?	?
CCN1CCN(c2nc(SC)nc3sc4c(c23)CC(C)(C)OC4)CC1	0%	10%	8.2µM*	i	-1%	2%
CCOc1ccc(OCC)c(-c2c(=O)n(OCc3ccccc3Br)c3ccccc3[n+]2[O-])c1	-58%	-14%	i	i	-1%	-24%
CC1=C(C(=O)Nc2ccccc2)C(c2cccnc2)n2nc(SCc3ccccc3F)nc2N1 (centres undefined)	-14%	3%	?	i	.	.
CCc1c(C)sc2c1CCN(Cc1cccc(OC)c1)C2c1ccccc1 (centres undefined)	-7%	?	i	?	.	.
COc1cc(NC(=O)c2c(C)nn(-c3ccc(F)cc3)c2-n2cccc2)cc(OC)c1	-3%	-1%	i	i	.	.
Cc1nn2c3ccccc3nc2c2ccccc12	16µM*	?	i	?	?	?
COc1cc(C(=O)N2CCN(c3cc(Cl)ccc3Cl)CC2)cc(OC)c1OC	1%	?	?	0.33µM*	1.3µM*	0.65µM*
CCC(=O)Nc1cc2c(C)cc(=O)oc2cc1C	1%	-8%	i	i	10%	15%
O=C(c1cnn(C(=O)CN2CCCC2=O)c1)c1ccccc1O	6%	-25%	?	i	1%	-8%
CC(=O)c1cc(F)c(N2CCOCC2)cc1C	-10%	3%	?	i	1%	14%
N#CC(=C1C=CC(=NO)C(Cl)=C1)c1ccc(Cl)cc1	-19%	?	?	?	-22%	?
Cn1nnnc1Sc1ncnc2scc(-c3ccc(Cl)cc3)c12	-101%	?	?	?	.	.
Cc1occc1-c1nnc(SCC(=O)NCc2ccco2)n1CC(C)C	-5%	4%	i	i	3%	2%
CC(C)Oc1ccc(S(=O)(=O)N2CCOCC2)cc1NC(=O)c1ccc(Cl)c(S(=O)(=O)N2CCOCC2)c1	4%	-4%	i	i	0%	5%
OC(CN(c1ccccc1)c1ccccc1)Cn1cnc2ccccc21 (centres undefined)	5%	?	18µM*	?	?	?
Cc1cc(C(=O)NCc2ccccc2)c2c(C)nn(-c3cccc(F)c3)c2n1	-19%	-17%	?	i	.	.
COc1cccc(-c2cnc3c(NC(C)=O)cc(-c4ccc(S(C)(=O)=O)cc4)cn23)c1	5%	-5%	?	i	?	?
Cc1ccccc1OCc1nnc(SCc2cc(=O)c3cc(F)ccc3[nH]2)n1C	-10%	-6%	i	21µM*	.	.
CCn1c(SC(C)C(=O)NCc2ccco2)nnc1-c1ccccc1 (centres undefined)	12%	13%	i	?	.	.
C=CCn1c(SCc2nc3ccccc3c(=O)[nH]2)nc2ccccc2c1=O	-46%	0%	i	i	?	?
CC1CCC(C(C)C)C(OC(=O)C[n+]2cc(-c3ccc(Cl)cc3)n3c2CCC3)C1 (centres undefined)	-36%	11µM*	i	i	?	?
SMILES	HepG2 viability	TGFb SMAD3 inh	KB-V1 cytotox	KB-3-1 cytotox	HT1080-NT tox	HT1080 IDH1KD tx
COc1ccc(-c2nc(CSCC(=O)NCCC(C)C)c(C)o2)cc1OC	-21%	?	i	i	.	.
O=C(NC1CCCCC1)C(c1cccs1)N(C(=O)C(F)(F)F)c1ccccc1 (centres undefined)	2%	-33%	i	i	19%	11%
CC1(C)CC(N2CCCC2)=CC(=[N+]2CCCCC2)C1	-32%	?	i	5.2µM*	?	?
C[C@H](CO)N1C[C@H](C)[C@@H](CN(C)C(=O)NC2CCCCC2)Oc2ccc(NS(C)(=O)=O)cc2C1=O	-43%	9%	i	i	-15%	2%
CCCc1nn2c(=O)cc(COC(=O)c3ccccc3NC(=O)c3ccc(Cl)cc3)nc2s1	2%	10%	.	.	.	.
O=C(C[C@H]1C/C=C\C[C@H](NC(=O)OCC2c3ccccc3-c3ccccc32)C(=O)O[C@H](c2ccccc2)CNC1=O)N[C@H](CO)Cc1ccccc1	-47%	16µM*	i	?	12µM*	15µM*
Cc1c(OC(C)C(=O)NCC(O)c2ccccc2)ccc2c3c(c(=O)oc12)CCCC3 (centres undefined)	0.11µM*	-10%	i	i	-14%	-6%
c1ccc(COc2cccc(-c3cc4nc(NCCN5CCOCC5)ccn4n3)c2)cc1	-29%	1%	i	i	15µM*	?
COc1ccc(C#Cc2cccc(-c3nc(C(=O)NCc4ccc(Oc5ccccc5)cc4)cc4c3[C@@H](CCO)N(S(=O)C(C)(C)C)C4)c2)cc1OC (some centres undefined)	16µM*	?	i	i	21µM*	?
O=C(NCc1ccccc1Cl)NCc1noc2ccccc12	-18%	-24%	i	i	.	.
N#Cc1cccc(C=C(C(=O)c2ccccc2)c2ccccc2)c1	.	.	i	.	26µM*	?
C/C(=N\Nc1nc(-c2ccccn2)nc2ccccc12)c1ccc(F)cc1	-42%	?	?	i	-28%	?
CCOc1cc(Br)ccc1S(=O)(=O)NCc1ccccc1	-4%	-7%	15µM*	i	1%	-1%
CCOc1ccc(-c2nonc2NC(=O)c2oc3c(C)c(C)ccc3c2C)cc1OCC	-22%	?	i	i	.	.
Cc1ccc(C(=O)c2cnc3cc4c(cc3c2S(=O)(=O)c2ccccc2)OCCO4)cc1	-6%	12%	16µM*	?	-24%	-27%
COc1ccc(Br)cc1S(=O)(=O)N1CCN=C1c1ccccc1	2%	8%	.	.	0%	4%

Source: PubChem (National Center for Advancing Translational Sciences (NCATS))
